HTT cytoprotect: qHTS Multiplex Assay to Identify Dual Action Probes in a Cell Model of Huntington: Cytoprotection (ATP). PC12 HTT-Q103 induced, cytoprotection, ATP luminescence, 40 h. Potency, µM (top dose mostly 56.4 µM), hits mostly activators. 0.14% of 230,000 active; further: nearly all actives have a fitted effect of over 45% in size
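Cells were plated at 1500 per well in phenol red-free DMEM with 5% equine and 5% calf serum. Tebufenozide (100 nM final) and compounds were added, then ATPlite reagent, and luminescence was read.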
HTT aggregate: qHTS Multiplex Assay to Identify Dual Action Probes in a Cell Model of Huntington: Aggregate Formation (GFP); PC12 HttQ103-GFP aggregates, Acumen cytometry, 40 h; Potency, µM (titrated, usually from 46.1 µM), hits mostly inhibitors; 1.1% of 220,000 active; AID 1688, 2009; further: nearly all actives have a fitted effect of over 60% in size
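PC12/HTTQ103-GFP, ecdysone-inducible; teb 100 nM; cpd qHTS titration; GFP aggregates read on laser cytometer, Ex 488/Em 500-530 nm.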
TSG101-PTAP inh: qHTS Assay for Iinhibitors of HIV-1 Budding by Blocking the Interaction of PTAP/TSG101 | Tumor susceptibility gene 101 protein (Homo sapiens), Q99816 | Fluorescence polarization, FITC-PTAP peptide / Tsg101 binding | Potency, µM (highest dose often 115 µM), actives largely listed as inhibitors | 340,000 tested, under 10 active | AID 493005, 2010; active means well fitted inhibition curve with a large enough effect in the main read-out, with a control signal flat, not every such curve was filed as active; inconclusive means small, poorly fitted or top-dose-only effect, or effect the other way, or a change in a side signal; inactive means no such curve, though single readings can be large or run the other way
Target sequence (Q99816 whole entry, looked up): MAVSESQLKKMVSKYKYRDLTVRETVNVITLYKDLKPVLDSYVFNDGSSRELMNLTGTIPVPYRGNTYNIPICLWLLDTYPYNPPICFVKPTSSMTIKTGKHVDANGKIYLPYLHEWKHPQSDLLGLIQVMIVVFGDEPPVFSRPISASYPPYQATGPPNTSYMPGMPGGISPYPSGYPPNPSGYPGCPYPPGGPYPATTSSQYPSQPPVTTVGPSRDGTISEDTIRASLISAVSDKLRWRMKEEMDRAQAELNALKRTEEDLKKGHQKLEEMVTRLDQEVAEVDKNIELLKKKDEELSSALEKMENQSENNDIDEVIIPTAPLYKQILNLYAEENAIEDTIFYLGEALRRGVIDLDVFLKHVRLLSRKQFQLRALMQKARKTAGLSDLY
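FP read-out: FITC-PTAP peptide, 50 nM final, binding Tsg101 binding domain, 10 uM final; 20 min, r.t.; 10 mM HEPES pH 7.5, 0.15 M NaCl, 0.01% Tween 20, 3 mM EDTA, 0.1 mM TCEP.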
Anesthetic bind: qHTS Assay for Identification of Novel General Anesthetics; Ferritin light chain (Equus caballus), P02791; apoferritin/1-aminoanthracene competitive binding, fluorescence; Potency, µM (series often up to 77.5 µM), actives largely listed as inhibitors; 0.074% of 350,000 active; AID 485281, 2010; further: nearly all actives have a fitted effect of over 20% in size
Target sequence (P02791 2-175 limits assumed): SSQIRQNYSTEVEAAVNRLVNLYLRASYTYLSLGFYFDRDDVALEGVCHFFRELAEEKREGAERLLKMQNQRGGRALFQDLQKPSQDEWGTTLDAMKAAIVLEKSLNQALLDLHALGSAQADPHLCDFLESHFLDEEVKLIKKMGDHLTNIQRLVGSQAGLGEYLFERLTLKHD
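Concentration-response curves derived by four-parameter Hill fitting of normalized fluorescence, where compounds displaced 1-AMA from 10 uM horse apoferritin following a brief 10 min room-temperature incubation; propofol titration acted as positive control.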
Epigenetic reg: Quantitative High-Throughput Screen for Regulators of Epigenetic Control; murine LDR cells, GFP reporter derepression, 30 h; Potency, µM (highest dose often 53.9 µM), hits mostly activators; 0.2% of 280,000 active; AID 1865, 2009; further: nearly all actives have a fitted effect of over 60% in size
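In this reporter-derepression format, murine cells bearing a silenced integrated CMV-GFP locus incubate with test compound (30 h, 37 C), then are washed and imaged; fluorescent objects of 20–120 um count as induced cells.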
PINK1 modulator: A Quantitative High throughput Screen to Identify Chemical Modulators of PINK1 Expression; 0.2% of 410,000 active; Potency, µM (top dose mostly 76.6 µM), hits mostly activators; PINK1 immunofluorescence, high-content cytometry, 24 h; active means well fitted activation curve with a large enough effect; inconclusive means small, poorly fitted or top-dose-only effect; cell line not stated here; further: nearly all actives have a fitted effect of over 65% in size
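Fluorescence from anti-PINK1 antibody, together with nuclear and cell stains, was scanned on a laser-scanning cytometer. Before staining, stable-line cells were incubated 24 hours with compounds at 5 concentrations; primary antibody 12 h at 10 degrees C.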
Hits are given with their value; - = inactive; ? = inconclusive; . = no result shown; ! = not active in a repeat; [ ] = remark or other dose. The entries come from a sample that favours hits as a whole. Unless noted, the call rests on the fitted dose curve; in most records, active means well fitted curve in the direction sought with a large enough effect; inconclusive means small, poorly fitted or top-dose-only effect, or another doubt; inactive means no such curve, though single readings can be large; an effect the other way counts as inactive or inconclusive.

SMILES | HTT cytoprotect | HTT aggregate | TSG101-PTAP inh | Anesthetic bind | Epigenetic reg | PINK1 modulator
CCN(CC)S(=O)(=O)c1cccc(-c2n[nH]c(=S)n2/N=C/c2ccc(OC(F)F)cc2)c1 | -[1.9 µM] | 22µM | - | ? | - | -
COc1ccccc1C(=O)Nc1nc(-c2ccc(S(=O)(=O)N3CCOCC3)cc2)cs1 | - | 2.51µM | - | - | - | -
C=CCn1c(=O)n(CCOC)c(=O)c2sc3ccccc3c21 | -[10 µM] | 22µM | - | - | - | -
COc1cccc(CN2CCC3(CCC(CNC(=O)c4cc(C)nn4C)O3)CC2)c1OC (centres undefined) | . | . | . | . | . | -
COc1ccc(N2C(=O)CC3(CCCC3)CC2=O)cc1 | 3.16µM | - | - | ? | - | -
CCOc1ccc(NC(=O)CSc2nnc3c(n2)[nH]c2ccc(S(=O)(=O)N(C)C)cc23)cc1 | . | . | . | . | . | -
Cc1ccc2nc(-c3ccc(N)cc3)sc2c1S(=O)(=O)O | - | . | . | . | . | .
CCc1cc(OCCCSc2nc(C)cc(=O)[nH]2)ccc1Cl | - | 35µM | - | ? | - | -
CCNc1nc(NCC)nc(-n2cc(C(=O)c3cc(Cl)ccc3O)cn2)n1 | . | . | . | . | . | -
CSc1nsc(/C=C/Nc2ccc(C)c(C)c2)c1C#N | - | ? | - | - | 3.55µM | -
COCCN1C(=O)/C(=C/c2ccc(N3CCCC3)cc2)SC1=S | - | -[9.22 µM] | ? | - | 3.55µM | ?
CC1CN(CC(=O)N2CCN(Cc3nccn3C)CC2)Cc2cc(Cl)ccc2O1 (centres undefined) | . | . | . | . | . | -
CC(C)C(=O)NC(c1ccco1)c1ccc2cccnc2c1O (centres undefined) | - | 3.98µM | - | - | 3.55µM | -
COc1ccc2c(c1)OC(C)CN(CCC(=O)NCC1OCCc3ccccc31)C2 (centres undefined) | . | . | . | . | . | -
O=C(O)c1cc2c([nH]c1=O)CCCC2 | - | - | - | - | - | -
N#Cc1c(C(F)(F)F)cc(-c2cccs2)nc1SCC(=O)Nc1cccc(Cl)c1 | . | . | . | - | - | -
CC1CCN(CC(=O)NCc2ccccc2)CC1 | -[0.074 µM] | 2.5µM | - | - | - | -
O=c1[nH]cnc2sc3c(c12)CCCC3 | - | 13µM | - | - | - | -
O=C1c2ccccc2-n2c1nc1ccccc1c2=O | - | 11µM | - | - | - | -
COc1cc(OC)cc(C(=O)N2CCN(C(=O)COc3ccc(C)cc3)CC2)c1 | . | . | . | - | - | -
Cc1ccc(C(C)C)c(OCc2ccc(C(=O)N/N=C/c3ccc(O)c(O)c3)cc2)c1 | . | - | - | ? | - | ?
Cc1nn(Cc2ccc(Cl)cc2Cl)c(C)c1NC(=O)NC12CC3CC(CC(C3)C1)C2 | - | 25.1µM | - | ? | - | -
O=C(NCC1Cc2cccc(-c3cnccn3)c2O1)C1COc2ccccc2O1 (centres undefined) | . | . | . | . | . | -
CC(=O)c1ccc(F)c(-c2cc(C)cc3c2OC(CNC(=O)C(C)n2nc(C)cc2C)C3)c1 (centres undefined) | . | . | . | . | . | -
O=c1cc(-c2ccccc2O)oc2c1ccc1ccccc12 | 0.447µM! | . | . | . | - | .
SMILES | HTT cytoprotect | HTT aggregate | TSG101-PTAP inh | Anesthetic bind | Epigenetic reg | PINK1 modulator
CCCCCCCCC/C=C/CC1CC(=O)OC1=O (centres undefined) | - | . | . | . | . | .
COc1ccc(C(=O)NCc2oc(-c3ccccc3)cc2C(=O)O)cc1 | -[0.074 µM] | 3.2µM | - | - | - | -
Cc1ncc2c(c1CNC(=O)c1ccccc1F)CCN(C(=O)c1ccccc1-n1cccn1)C2 | . | . | . | . | . | -
O=C(CN1CCCCC1)N1CCCc2c1c(=O)oc1ccc(OCc3ccccc3)cc21 | 3.2µM | ? | - | - | - | -
O=C(c1cnn(-c2nccc(-c3ccccc3F)n2)c1C1CC1)N1CCCCC1c1cccnc1 (centres undefined) | . | . | . | . | . | -
CN1/C(=C\C=O)C(C)(C)c2ccccc21 | - | ? | - | - | - | -
COc1ccc(-c2cc(=O)[nH]c(NCc3ccccc3)n2)cc1 | -[0.074 µM] | 4µM | . | - | - | -
O=C1C=CC(=O)C2=C1C1c3ccccc3C2c2ccccc21 | - | . | . | - | - | .
O=C(CCSCc1ccc(Cl)cc1)N1CCN(c2ccccc2F)CC1 | . | . | . | - | - | -
CC(NC(=O)c1cccnc1)c1nnc2n1CCN(Cc1ccc(F)cc1F)CC2 (centres undefined) | . | . | . | . | . | -
N#Cc1cc(C(=O)c2cc(Cl)ccc2O)cn(-c2ccccc2)c1=O | -[10 µM] | - | - | - | - | -
COc1ccc(C2CC(=O)C(CS(=O)(=O)c3ccccc3)C(=O)C2)cc1 (centres undefined) | - | - | - | 31.6µM | - | -
O=C1CC2(CCCC2)CC(=O)N1c1ccccc1 | - | - | - | ? | - | -
Cc1ccc(S(=O)(=O)N2CCN(c3nc(-n4ccnc4)nc4ccccc34)CC2)cc1 | . | . | . | . | . | -
O=c1[nH]c2ccc([N+](=O)[O-])cc2nc1/C=C(\O)c1ccccc1 | -[10 µM] | -[9.22 µM] | - | - | 6.3µM | 28µM
CCc1ccc(OCC(=O)NCC(c2ccc(OC)cc2)N2CCOCC2)cc1 (centres undefined) | . | . | . | - | - | -
FC(F)(F)c1cnc(NNC(=S)Nc2ccc(Cl)cc2)c(Cl)c1 | -[10 µM] | 11.2µM | - | - | - | 11.2µM
CN(C)c1ccc(/C=C/c2cncc3ccccc23)cc1 | . | . | . | . | . | -
Nc1nc(SCc2ccccc2Cl)nc2nc3c(cc12)CCCC3 | - | - | . | - | - | -
O=C1c2c(O)ccc(O)c2C(=O)c2c(NCCNCCO)ccc(NCCNCCO)c21 | - | 10µM | - | ? | 13µM! | -
O=[N+]([O-])c1ccc2[nH]c(O)c(N=Nc3ccc(F)cc3)c2c1 | . | . | - | - | . | 28µM
COc1ccc(OCc2nnc3n2N=C(c2ccc(C)cc2)CS3)cc1 | - | - | - | 11µM | - | -
CCOC(=O)Cn1cnc2c(cnn2-c2ccc(Cl)cc2)c1=O | - | 15.8µM | - | - | - | -
C/C(=N\NC(=O)c1ccccc1F)c1ccc2c(c1)Nc1ccccc1S2 | -[10 µM] | - | - | - | 11µM | -
O=C(Cc1nc2ccccc2[nH]1)N1CCC(n2c(C3CCC3)nc3cccnc32)CC1 | . | . | . | . | . | -
CN(C)/C=N/c1[nH]ncc1C#N | -[10 µM] | - | - | - | - | -
CN(C)c1ccc(/C=C/c2ccc3ccccc3[n+]2C)cc1 | -[10 µM] | 2.51µM | - | - | - | ?
COC(=O)c1ccc(C2C(C(=O)c3cc4ccccc4o3)=C(O)C(=O)N2c2cc(C)on2)cc1 (centres undefined) | . | . | - | - | . | -
CCC(C)Sc1cc(-c2nc3cc(C)ccn3c2NC2CCCCC2)ccc1OC (centres undefined) | . | . | - | . | . | 12.6µM

Screening data deposited in PubChem by National Center for Advancing Translational Sciences (NCATS).
